From PubChem
IDE cell activ = IDE (human) activation, cell-based | AID 493087 | activation, % at 5.96 µM | HEK cells, FAbeta-B cleavage, fluorescence polarization; 0% vehicle, 100% cell-free pure enzyme wells | P14735 | 340,000 compounds, 0.073% hits;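 active means activation above the mean of all tested compounds plus 3 SD, set per screening campaign, cut at about 17% in these data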
Target sequence (P14735 whole entry, looked up): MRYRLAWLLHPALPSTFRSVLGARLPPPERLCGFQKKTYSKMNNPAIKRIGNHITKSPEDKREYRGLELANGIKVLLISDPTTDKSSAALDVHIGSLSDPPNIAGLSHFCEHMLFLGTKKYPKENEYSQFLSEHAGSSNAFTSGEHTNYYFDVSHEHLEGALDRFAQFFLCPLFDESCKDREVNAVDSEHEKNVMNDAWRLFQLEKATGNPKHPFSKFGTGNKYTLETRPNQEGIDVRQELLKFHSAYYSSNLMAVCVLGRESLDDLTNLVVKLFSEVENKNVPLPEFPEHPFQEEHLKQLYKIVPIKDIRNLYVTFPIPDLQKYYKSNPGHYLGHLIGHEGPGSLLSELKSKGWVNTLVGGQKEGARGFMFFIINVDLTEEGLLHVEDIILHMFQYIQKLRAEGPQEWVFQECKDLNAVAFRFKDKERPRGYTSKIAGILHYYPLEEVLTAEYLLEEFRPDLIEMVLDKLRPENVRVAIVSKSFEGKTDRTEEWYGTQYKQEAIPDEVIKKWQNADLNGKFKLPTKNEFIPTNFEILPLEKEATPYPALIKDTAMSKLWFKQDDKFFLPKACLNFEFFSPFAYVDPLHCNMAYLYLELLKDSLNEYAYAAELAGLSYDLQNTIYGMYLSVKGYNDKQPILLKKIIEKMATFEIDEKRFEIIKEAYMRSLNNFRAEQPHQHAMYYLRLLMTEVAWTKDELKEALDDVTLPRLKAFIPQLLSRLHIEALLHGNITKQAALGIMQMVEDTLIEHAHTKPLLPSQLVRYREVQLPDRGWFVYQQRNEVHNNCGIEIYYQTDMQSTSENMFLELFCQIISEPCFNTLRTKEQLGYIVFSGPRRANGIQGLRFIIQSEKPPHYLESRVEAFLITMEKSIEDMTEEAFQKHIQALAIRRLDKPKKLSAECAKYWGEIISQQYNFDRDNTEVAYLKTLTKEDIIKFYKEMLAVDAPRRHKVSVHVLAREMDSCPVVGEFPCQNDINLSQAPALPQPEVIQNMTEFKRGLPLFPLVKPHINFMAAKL
IDE cell inh = cellular human IDE inhibition | HEK cells, FAbetaB cleavage, fluorescence polarization | inhibition, % at 5.59 µM | 320,000 compounds, 0.41% hits | AID 434962;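 active means percent inhibition above the average of all tested compounds plus 3 SD, set per screening campaign, cut at about 16% in these data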;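 further: IDE supplied by intact live HEK cells; FP after avidin binding of uncleaved biotin substrate so inhibition keeps polarization high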
TLR9-MyD88 inh = TLR9-MyD88 interaction inhibition; Q9NR96+Q99836; CHO BLA complementation TLR9-MyD88, CCF4 FRET ratio; inhibition, % at 4.98 µM; 340,000 compounds, 0.21% hits;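 active means inhibition above the mean over all tested compounds plus 3 SD, cut at about 21% in these data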
NOD2-RIPK2 inh = NOD2-RIPK2 protein interaction inhibition | O43353 | CHO BLA complementation NOD2-RIPK2, CCF4 ratio | inhibition, % at 4.98 µM | 360,000 compounds, 0.38% hits; in the data active means inhibition above about 21%
TLR4 MyD88 comp = blocks binding of human TLR4 to MyD88 | inhibition, % at 8.4 µM | O00206+Q99836 | 200,000 compounds, 0.18% hits | HeLa CL3-4 TLR4/MyD88 BLA complementation, FRET ratio; in the data active means inhibition above about 25%
IDE inh confirm = cellular human IDE inhibition, confirmation | AID 435028 | HEK cells, FAbetaB cleavage, fluorescence polarization | shares compounds with IDE cell inh | inhibition, % at 5.59 µM | 1,200 compounds, 51% hits;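 active means mean inhibition across triplicate wells above the cutoff set by the earlier primary insulin-degrading enzyme screen, cut at about 16% in these data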
HEK293 tox = HEK cell cytotoxicity, counter-screen for IDE inhibitors; shares compounds with IDE cell inh; HEK293 cytotoxicity, ATP luminescence; inhibition, % at 5.59 µM; 1,200 compounds, 28% hits; AID 449730; in the data active means inhibition above about 22%
A number is an active result; – = inactive; · = no result given. Shown are actives, neighbours in structure and some others; about 0.86% of the full set was active somewhere.

SMILES | IDE cell activ | IDE cell inh | TLR9-MyD88 inh | NOD2-RIPK2 inh | TLR4 MyD88 comp | IDE inh confirm | HEK293 tox
O=C1CC(=O)N(Cc2ccco2)C(=O)N1 | – | 21.3 | – | – | – | – | –
CCOCCCNc1nc2c(C)cccn2c(=O)c1/C=C1\SC(=S)N(C(C)CC)C1=O (stereo not drawn) | – | 17.1 | – | – | · | 80.0 | –
O=C(O)c1ccccc1-c1c2cc(I)c(=O)c(I)c-2oc2c(I)c(O)c(I)cc12 | – | 147 | – | – | · | 91 | 27
CN(C)CCNC(=O)c1sc2nc(-c3ccccc3)cc(C(F)(F)F)c2c1N | – | – | – | – | · | · | ·
Cc1ccccc1CS(=O)(=O)CCC(=O)NCCCN1CCN(c2ccccc2F)CC1 | – | – | – | – | – | · | ·
CN(C)C(=O)NC1c2ccccc2-c2ccccc21 | – | – | – | – | · | · | ·
COc1cccc2c1C(=O)C=C(C)C2=O | – | 34.0 | – | – | – | 72.0 | 34.2
COc1cccc(/C=N/NC(=S)Nc2cccc(S(=O)(=O)N(C)C)c2)c1 | – | – | – | – | · | · | ·
Cc1cc(C)c[n+](C(C)C(=O)c2ccc(-c3ccccc3)cc2)c1 (stereo not drawn) | – | 17 | – | – | – | – | 71
c1ccc2c(c1)[nH]c1c(N3CCOCC3)ncnc12 | – | 17.9 | – | – | – | – | –
COc1ccc(/C=C/C(=O)NC(=S)Nc2ccc(S(=O)(=O)Nc3cc(C)on3)cc2)cc1 | – | 16 | – | – | · | – | –
CCOc1ccc(-c2c(C(=O)N/N=C/c3ccc(OC)cc3)nnn2-c2nonc2N)cc1 | – | 19.6 | – | – | – | – | –
COc1ccccc1N1CCCSC1=Nc1ccccc1 | · | · | – | – | · | · | ·
Cc1ccc(-n2c(SCC(=O)N3CCOCC3)nnc2-c2cccnc2)cc1C | – | 19 | – | – | – | – | –
CCOc1cccc2sc(Nc3nc4ccc(NC(C)=O)cc4s3)nc12 | – | 32 | – | – | – | – | 89
Cc1nc2ccc(NC(=S)NC3CCCCC3)cc2nc1C | – | 21 | – | – | – | – | –
O=C(NCCc1ccc(F)cc1)c1cccc2c1C(=O)c1ccc(N3CCC(Cc4ccccc4)CC3)cc1S2(=O)=O | – | – | – | – | · | · | ·
COc1ccc2c(Cl)c(C(=O)N/N=C3\CCCC(=O)C3)sc2c1 | – | 21.9 | – | – | – | 30.6 | –
CCC(=O)Nc1ccc(NC(=O)c2oc3ccccc3c2C)cc1 | – | 17 | – | – | · | – | –
c1ccc2c(c1)[nH]c1c(N3CCSCC3)ncnc12 | – | – | – | – | – | · | ·
S=C(NCC1CCCO1)N1CCN(c2nc(-c3ccccc3)cs2)CC1 (stereo not drawn) | – | – | – | – | – | · | ·
Nc1c(C(=O)C2CC2)sc2nc(-c3ccccc3)cc(C(F)(F)F)c12 | – | – | – | – | – | · | ·
CC(=O)N1CCc2cc(Br)cc(S(=O)(=O)NCCCN3CCC(C)CC3)c21 | – | – | – | – | – | · | ·
C=CCN(C(=O)COC(=O)c1cc[n+]([O-])cc1)c1nc(-c2ccccc2)cs1 | – | 35 | – | – | · | 34 | –
OC(CNCC1CCCO1)Cn1c2ccc(Cl)cc2c2cc(Cl)ccc21 (stereo not drawn) | – | – | – | – | – | · | ·
SMILES | IDE cell activ | IDE cell inh | TLR9-MyD88 inh | NOD2-RIPK2 inh | TLR4 MyD88 comp | IDE inh confirm | HEK293 tox
CC(C)N1CCc2c(sc(NC(=S)NC(=O)c3ccccc3)c2C#N)C1 | – | 19 | – | – | – | – | –
COC(=O)c1c(-c2ccccc2)[nH]c(-c2nccc3ccccc23)c1C(=O)OC | · | · | – | – | · | · | ·
O=C(Nn1c(O)c(C=C2N=c3ccccc3=N2)sc1=S)c1ccccc1Cl | – | 17 | – | – | – | – | –
COc1cc(CNCCO)ccc1OCCc1ccccc1 | – | – | – | – | · | · | ·
O=C(CSc1nnc(-c2ccc(Br)cc2)o1)N1CCN(C(=O)c2ccco2)CC1 | – | 17 | – | – | – | – | –
Cc1cccc(NC(=O)/C(=C\c2ccc([N+](=O)[O-])o2)NC(=O)c2ccc(Cl)cc2)c1 | – | 17 | – | – | – | – | –
Clc1ccc2[nH]c3c(N4CCC5(CC4)OCCO5)ncnc3c2c1 | · | 21.7 | · | · | – | – | 60.0
O=S(=O)(c1ccc(NC2CCCc3ccccc32)nc1)N1CCOCC1 (stereo not drawn) | – | 19 | – | – | – | – | –
O=C(c1ccc(F)cc1)C(CN1CCOCC1)c1ccccc1 (stereo not drawn) | – | – | – | – | – | · | ·
COc1ccc(CNC(=O)COc2cc3c(c4oc(=O)cc(C)c24)CCC(C)(C)O3)cc1OC | – | – | – | – | · | · | ·
O=C(NC1CCCc2ccccc21)c1ccc(S(=O)(=O)N2CCOCC2)cc1 (stereo not drawn) | – | – | – | – | – | · | ·
CCC(=O)Nc1nc2ccc(NC(C)=O)cc2s1 | – | – | – | – | – | · | ·
N#Cc1sc2nc(C3CC3)cc(-c3ccccc3)c2c1N | – | – | – | – | – | · | ·
COc1cc(C2NC(=O)NC(C)=C2C(=O)OCc2ccc(C)cc2)cc(OC)c1O (stereo not drawn) | – | – | – | – | – | · | ·
CC(OC(=O)c1cc(=O)[nH]c2ccccc12)C(=O)Nc1ccc(Cl)cn1 (stereo not drawn) | – | – | – | – | · | · | ·
O=c1cc(O)nc(SCc2ccccc2)n1-c1ccccc1 | – | – | – | – | – | · | ·
Cc1nn(Cc2cccc(F)c2)c(C)c1NC(=O)c1ccc(COc2ccccc2Cl)cc1 | – | 25.2 | – | – | – | – | 55.4
O=C1C=CC(=O)N1CCCCCCN1C(=O)C=CC1=O | · | 19 | · | · | – | – | 124
COc1cc(OC)c(OC)cc1CN1CCCC(C(=O)c2ccc3c(c2)OCO3)C1 (stereo not drawn) | – | – | – | – | – | · | ·
C=CCN1C(=O)/C(=C\c2ccc(OC(=O)c3ccco3)c(OC)c2)SC1=S | – | 32.5 | – | – | – | 143.3 | –
COc1ccc(C(CNC(=O)CN2C(=O)NC(C)(c3ccc4ccccc4c3)C2=O)N2CCCC2)cc1 (stereo not drawn) | – | · | – | – | · | · | ·
O=C(Nc1ccc(N2CCN(c3ccc(C(F)(F)F)cn3)CC2)nc1)c1cccs1 | – | 17 | – | – | · | – | 31
Cc1cc(C)cc(C(=O)NCC(=O)OCC(=O)Nc2cccnc2Cl)c1 | – | – | – | – | – | · | ·
CC(=O)Nc1ccc(NC(=O)c2ccc(-n3c(C)ccc3C)cc2)cc1 | – | – | – | – | – | · | ·
O=C(c1ccccc1)N(C(=O)c1ccccc1)c1ccccc1 | · | · | – | – | · | · | ·
c1ccc(C(c2ccccn2)c2ccccn2)cc1 | – | 17 | – | – | – | – | –
